A selection: hits, their analogues and other compounds. The true share with any hit is near 0.5%.
TSHR antagonist = human thyrotropin receptor antagonism; 330,000 tested, 0.2% active; TSHR-expressing cells, TSH-stimulated cAMP HTRF, 2 h; active compounds read low; activity change, negative = inhibition, % at 11.5 µM;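 active = activity change below a set negative limit, meaning inhibition stronger than a set level, cut at about -70% in these data; inconclusive = activity change between two set negative limits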; note: % is set by controls: 0 for no effect and ±100 for the full control effect
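Antagonism was scored as loss of TSH-driven cAMP in TSHR cells, stimulated with 4nM TSH (EC80) for 2 hours at 37 deg C and detected by homogeneous HTRF competition immunoassay.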
EPAC1 antag = antagonists of human EPAC1; O95398; EPAC1 GEF assay, Rap1b-BODIPY-GDP exchange fluorescence; Potency, µM (series often up to 115 µM), inactives show top-dose activity change, negative = inhibition, usual class: inhibitors; 360,000 tested, 0.14% active; AID 720709;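 note: potency is the fitted concentration of half-maximal effect; plate controls were vehicle for no effect and positive control for full effect; nearly all actives have a fitted effect of over 50% in size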
PTHR1 agonist = activates the human parathyroid hormone receptor PTHR1; Potency, µM (highest dose often 115 µM), for inactives: at the highest dose activation, actives largely listed as activators; HEK293 GP2 PTHR1 cells, GloSensor cAMP luminescence, 1 h; Q03431; 410,000 tested, 0.075% active; note: potency is the fitted concentration of half-maximal effect; nearly all actives have a fitted effect of over 55% in size
Target sequence (Q03431 whole entry, looked up): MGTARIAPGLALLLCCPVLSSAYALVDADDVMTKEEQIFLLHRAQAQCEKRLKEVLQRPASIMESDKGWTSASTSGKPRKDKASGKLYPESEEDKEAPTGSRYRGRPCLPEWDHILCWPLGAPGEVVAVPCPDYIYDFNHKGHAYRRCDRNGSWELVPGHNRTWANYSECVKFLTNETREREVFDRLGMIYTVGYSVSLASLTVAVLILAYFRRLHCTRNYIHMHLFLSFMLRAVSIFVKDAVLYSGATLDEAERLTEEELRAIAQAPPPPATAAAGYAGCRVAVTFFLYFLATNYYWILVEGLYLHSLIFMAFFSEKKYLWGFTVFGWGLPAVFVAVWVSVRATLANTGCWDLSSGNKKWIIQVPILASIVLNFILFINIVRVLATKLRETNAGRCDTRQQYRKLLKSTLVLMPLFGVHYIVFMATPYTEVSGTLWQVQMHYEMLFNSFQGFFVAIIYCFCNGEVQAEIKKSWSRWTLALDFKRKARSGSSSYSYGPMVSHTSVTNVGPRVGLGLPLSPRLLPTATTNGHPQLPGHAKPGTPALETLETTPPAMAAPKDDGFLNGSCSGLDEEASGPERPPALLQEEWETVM
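HEK-293-derived GP2 cells expressing PTHR1 and a GloSensor cAMP reporter, 3,000/well, plated overnight, given luciferin plus IBMX (each 0.5 mM as added) for 1 h at 37 °C, then compound for 1 h at 37 °C. Luminescence was read after 15 min at room temperature.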
EPAC2 antagonist = antagonists of human EPAC2. Q8WZA2. EPAC2 GEF exchange of Rap1B-BODIPY-GDP, fluorescence. Potency, µM (titrated, usually from 114 µM), for the others: at the highest dose activity, negative = inhibition, usual class: inhibitors. 360,000 tested, 0.18% active. AID 720708; note: potency is the fitted concentration of half-maximal effect; % is set by controls: 0 for no effect and ±100 for the full control effect; nearly all actives have a fitted effect of over 45% in size
EPAC1 agonist = agonists of human EPAC1. EPAC1 agonist qHTS, biochemical assay; response scale: 100% = response to 6.5 mM cAMP. Potency, µM (highest dose often 154 µM), inactives show at the top dose activation, actives largely listed as activators. 360,000 tested, 0.073% active. O95398; note: potency is the fitted concentration of half-maximal effect; nearly all actives have a fitted effect of over 60% in size
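Nucleotide exchange assay: 100 nM EPAC1 with 250 nM Rap1B loaded with BODIPY-GDP and 50 uM GDP, room temperature. Fluorescence (480/540 nm) read every 5 min for 30 min; signal change normalized to 6.5 mM cAMP as full agonist.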
EPAC2 ag = activates human EPAC2 exchange factor. EPAC2 activation, biochemical qHTS; response scale: 100% = 6.5 mM cAMP response. Potency, µM (titrated, usually from 154 µM), inactives show at the highest dose activation, most hits filed as activators. 360,000 tested, 0.079% active. AID 720711; note: potency is the fitted concentration of half-maximal effect; nearly all actives have a fitted effect of over 50% in size
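Setup: EPAC2 100 nM, labeled Rap1B complex 250 nM, free GDP 50 uM. Compound titrations pinned in, brief spin, 5 min room temperature incubation. Kinetic fluorescence read over 30 min, normalized to 6.5 mM cAMP.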
* marks the source's active call; other numbers are inactive results; i = inactive; ? = inconclusive; nt = no result shown; ! = a repeat was not active; [ ] = dose if it differs, or a comment. Unless noted, calls come from the whole dose curve; as a rule, active = well fitted curve in the direction sought with a large enough effect; inconclusive = small, poorly fitted or top-dose-only effect, or another doubt; inactive = no such curve, though single readings can be large; an effect the other way counts as inactive or inconclusive.

SMILES	TSHR antagonist	EPAC1 antag	PTHR1 agonist	EPAC2 antagonist	EPAC1 agonist	EPAC2 ag
CC1CCN(Cc2c(C(=O)N/N=C/c3cc(Br)ccc3O)nnn2-c2nonc2N)CC1	-4	-25%	i	-11%	-15%	0%
O=C1CC(N2CCN(c3ccccc3)CC2)C(=O)N1c1ccc(Cl)cc1 (stereo not drawn)	2	4%	-47%	-10%	11%	8%
CC(=O)c1ccc(NC(=O)CSc2nc(=O)n(Cc3ccncc3)c3c2CCC3)cc1	nt	nt	i	nt	nt	nt
CC(/C=C1\SC(=S)N(CCCC(=O)Nc2ccc(C(=O)O)c(O)c2)C1=O)=C\c1ccccc1	-13	?	-4%	?	-5%	6%
O=C(O)COc1ccc(/C=N/NC(=O)c2ccc(-c3csc(Nc4ccc(Cl)cc4)n3)cc2)cc1	5	7.9µM*	-15%	?	12%	-5%
CN(Cc1ccc(F)cc1)C(=O)c1cccc(OCc2ccccc2)c1	-2	-6%	-23%	50µM*	7%	17%
CCN(C(=O)CSc1nnc(-c2ccccc2)o1)c1c(N)n(Cc2ccccc2)c(=O)[nH]c1=O	-109*	-5%	i	13%	-3%	-3%
O=C(O)C(Cc1ccccc1)N1C(=O)/C(=C/C=C/c2ccco2)SC1=S (stereo not drawn)	-2	89µM*	i	-27%	14%	0%
CC(C)(C)c1ccc(S(=O)(=O)NCC(=O)N2CCCC2)cc1	-2	-11%	-2%	6%	1%	4%
C=CCNC(=S)NNC(=O)c1ccccc1OCC	-5	4%	-1%	8%	5%	0%
O=C1CC(Cc2ccccc2)C(=O)N1CCc1ccc2c(c1)OCO2 (stereo not drawn)	-7	11%	i	11µM*	7%	-19%
CC(C)C(=O)NC(c1cccs1)c1cc([N+](=O)[O-])c2cccnc2c1O (stereo not drawn)	-20	-22%	-11%	-12%	11%	-1%
Cc1cccc(C[C@H](C(=O)O)N2C(=O)c3ccc(C(=O)O)cc3C2=O)c1	-14	nt	nt	nt	nt	nt
CN1\C(=C/C=C/C=C/C=[N+](C)C)C(C)(C)c2ccccc21	-9	-10%	-41%	-28%	56µM*	15%
NS(=O)(=O)c1ccc(CNC(=O)CCS(=O)(=O)Cc2ccccc2)cc1	-79*	8%	-11%	28%	0%	2%
CS/C(Nc1cc(Cl)ccc1Cl)=C(/C#N)C(=O)c1ccco1	-10	50µM*	-32%	-4%	-9%	3%
CCOC(=O)/C=C(\C)Sc1cc(O)c2ccccc2c1O	6	?	-45%	45µM*	-2%	7%
C/C(=N\NC(=O)c1ccn(C)n1)c1ccco1	-5	?	-26%	0%	0%	5%
CCc1ccc(-c2csc(-c3cc4cc(Br)ccc4oc3=O)n2)cc1	nt	nt	-4%	nt	nt	nt
CCSC1=C(C#N)C(c2cccs2)C(C(=O)OC)=C(C)N1 (stereo not drawn)	-9	-23%	-18%	?	2%	2%
O=C(CSc1nncs1)N1c2ccccc2Sc2ccccc21	-71*	-9%	28%[57.5 µM]	-3%	12%	12%
COc1ccc(-n2nnnc2SCC(=O)c2ccc(O)c(O)c2)cc1	2	45µM*	-2%	-2%	1%	10%
O=C1NN(c2ccccc2)C(=O)/C1=C/c1ccc(Sc2cccc3ccccc23)o1	-6	56µM*	i	5%	-5%	-13%
O=C(OCCN1C(=O)c2cccc3c(N4CCOCC4)ccc(c23)C1=O)c1cccc(Cl)c1	?	65%	-19%	170%	25µM*	-44%
CCc1cc(=O)oc2c(C)c(OCC(=O)Nc3ccc(S(=O)(=O)N(CC)CC)cc3)ccc12	nt	nt	-17%	nt	nt	nt
SMILES	TSHR antagonist	EPAC1 antag	PTHR1 agonist	EPAC2 antagonist	EPAC1 agonist	EPAC2 ag
Oc1ccc2ccccc2c1SSc1c(O)ccc2ccccc12	15	nt	nt	nt	nt	nt
CCC1=NN(C(=O)c2ccc(Br)cc2)C(O)(c2ccccc2)C1 (stereo not drawn)	-6	88%	-32%	-7%	112µM*	1%
O=C(Nc1ccccc1)c1ccc2nc(-c3ccco3)c(-c3ccco3)nc2c1	-5	?	-7%	-1%	11%	9%
Nn1cnnc1N/N=C/c1ccc(Cl)c([N+](=O)[O-])c1	3	16µM*	-3%	5%	-11%	3%
O=C(Nc1ccc2nc(-c3ccc4nc[nH]c4c3)[nH]c2c1)c1cccs1	14	-8%	-6%[57.5 µM]	50µM*	13%	?
CN(c1ccccc1)c1ccc(/C=C(\CCC(=O)O)c2nc3ccccc3s2)cc1[N+](=O)[O-]	-23	?	-1%	79µM*	15%	1%
Cc1nn(-c2ccccc2)c(Cl)c1/C=C1\SC(=S)NC1=O	-79*	?	-78%[57.5 µM]	?	1%	-1%
CCOC(=O)N1CCN(/[N+]([O-])=N/Oc2ccc([N+](=O)[O-])cc2[N+](=O)[O-])CC1	-22	nt	nt	nt	nt	nt
CCC(Oc1ccccc1)C(=O)Nc1ccccc1N1CCCCC1 (stereo not drawn)	-21	3%	-4%	13µM*	-3%	7%
O=C(O)c1cc(S(=O)(=O)Nc2cc(Cl)ccc2Oc2ccccc2)ccc1O	-12	?	-4%	40µM*	0%	-4%
COCCCn1cc(CN2CC(N3CCCCC3)CS2(=O)=O)nn1 (stereo not drawn)	nt	-17%	-12%	1%	-21%	1%
COc1ccc(S(=O)(=O)/N=C2\C=C(Nc3ccc(O)cc3)C(=O)c3ccccc32)cc1	-42	?	-18%	-21%	13%	20%
Cc1ccccc1OCC(=O)Nc1ccc(-c2nc3ccccc3o2)cc1	nt	nt	-6%	nt	nt	nt
O=C(c1ccc2c(c1)OCO2)N1CCN(c2ccc(Cl)cc2)CC1	-1	0%	-24%[57.5 µM]	-3%	9%	18%
CN(Cc1ccc(F)cc1)C(=O)CN1CCN(S(=O)(=O)c2ccc3c(c2)OCCCO3)CC1	nt	-11%	-26%	-5%	-3%	-1%
CCC(=O)N1CCc2cc(CNC(=O)c3ccc(F)cc3)ccc21	nt	nt	i	nt	nt	nt
CCOC(=O)c1cccc(NC(=O)Nc2c(C)n(C)n(-c3ccccc3)c2=O)c1	nt	nt	-13%	nt	nt	nt
Cc1cccc(-c2csc(N3CCC(C(N)=O)CC3)n2)c1	-6	nt	nt	nt	nt	nt
Cc1ccc(F)c(NC(=O)/C(C#N)=C(\O)c2ccc(C(C)(C)C)cc2)c1	-36	56µM*	i	-23%[57.1 µM]	-11%	-35%
